Source: PubChem BioAssay
Activity calls are given as the source filed them.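 The calls were made as follows, unless noted: active = fluorescence slope after compound addition differing from the mean of all screened samples at 99.7% confidence, in either direction; inactive = the rest.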

What was measured:
[1] = inhibitors of TNFa-induced NFkB p65 translocation, primary screen, imaging, HUVEC, MLSMR starter and 10KST1 sets (AID 438;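 active = inhibition above 20% together with a positive visual image hit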;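 also: compound added about 3h40 before a 20 min TNFalpha stimulation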;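 as to inhibition: signal is the nuclear over cytoplasmic p65 intensity ratio per well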); details: HUVEC TNFa-induced p65 nuclear translocation; cell count: measured here: nuclei count (cytotoxicity indicator), at 2.08 µM; inhibition: at 2 µM, stronger effect = higher value, 0% TNFa-plus-vehicle, 100% no-TNFa wells
[2] = reduction of polyQ htt aggregates in cells – imaging, exon1htt(103Q)mCFP cells, high-content imaging, primary screen (AID 483;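 active = visual image review flags a hit and inhibition of aggregation exceeds 20%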;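 also: compound exposure lasted 3 days before fixation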;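 as to nuclei count: percent of the per-plate median nuclei count of sample wells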); details: exon1htt(103Q)mCFP cell line, aggregate imaging, at 2 µM; inhibition of aggregation: stronger effect = higher value; nuclei count: measured here: cell count, toxicity
[3] = endothelial E-selectin expression blockers – imaging, HUVEC, immunofluorescence, MLSMR starter and 10KST1 sets, primary screen (AID 487;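 active = visually confirmed hit in the image check and inhibition above 20%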;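 as to inhibition: signal is fraction of cell area covered by stained E-selectin grains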;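 as to nuclei count: 100% = median nuclei count of all wells on the same plate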); details: HUVEC TNFalpha-induced E-selectin immunofluorescence imaging, at 2 µM; inhibition: stronger effect = higher value; nuclei count: measured here: cell number, toxicity
[4] = molecular target: Voltage-gated potassium channel subunit beta-2 (Rattus norvegicus) (UniProt P62483); assay: inhibitors of rat Kvbeta2 reductase activity – biochemical, NADPH fluorescence, primary screen (AID 622;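 active = fluorescence slope higher than the sample average by over 3 SD, cut at about -0.22 in these data, passing the limit was not always enough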;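 also: slope of raw intensity against log time taken from 70 to 1610 s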); details: recombinant KvBeta, 4-cyanobenzaldehyde reduction, at 10 µM, stronger effect = higher value
Sequence of Voltage-gated potassium channel subunit beta-2 (Rattus norvegicus) (P62483 whole entry, looked up): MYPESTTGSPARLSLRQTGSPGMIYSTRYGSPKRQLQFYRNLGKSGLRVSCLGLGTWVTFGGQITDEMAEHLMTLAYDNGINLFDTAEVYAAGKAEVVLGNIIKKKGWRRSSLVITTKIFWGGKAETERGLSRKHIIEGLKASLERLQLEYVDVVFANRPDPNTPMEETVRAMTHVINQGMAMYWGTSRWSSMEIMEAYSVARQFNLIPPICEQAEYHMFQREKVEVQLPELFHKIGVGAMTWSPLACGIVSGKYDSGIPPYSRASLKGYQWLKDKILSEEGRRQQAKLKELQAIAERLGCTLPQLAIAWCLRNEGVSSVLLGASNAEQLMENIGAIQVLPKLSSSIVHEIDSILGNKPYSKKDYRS

[5] = molecular target: Voltage-gated potassium channel subunit beta-2 (Rattus norvegicus) (UniProt P62483); assay: enhancers of rat Kvbeta2 NADPH turnover – biochemical, NADPH fluorescence, primary screen (AID 623;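 active = NADPH fluorescence slope more negative than the mean of all samples by about 3 SD, 99.7% confidence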;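 also: fluorescence intensity change per second fitted from 20 to 320 s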); details: Recombinant KvBeta, NADPH fluorescence decrease slope, 10 min; at 10 µM; stronger effect = lower value
[6] = molecular target: Alpha-2C adrenergic receptor (Homo sapiens) (UniProt P18825); assay: compounds altering alpha2C-coupled GIRK flux – cell-based, HEK293 alpha2C/GIRK1/2, thallium flux, primary screen (AID 624); details: thallium flux BTC fluorescence, at 10 µM, actives lie on both sides;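 also: slope of fluorescence ratio to pre-addition baseline per second over 15 to 24 s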
Sequence of Alpha-2C adrenergic receptor (Homo sapiens) (P18825 whole entry, looked up): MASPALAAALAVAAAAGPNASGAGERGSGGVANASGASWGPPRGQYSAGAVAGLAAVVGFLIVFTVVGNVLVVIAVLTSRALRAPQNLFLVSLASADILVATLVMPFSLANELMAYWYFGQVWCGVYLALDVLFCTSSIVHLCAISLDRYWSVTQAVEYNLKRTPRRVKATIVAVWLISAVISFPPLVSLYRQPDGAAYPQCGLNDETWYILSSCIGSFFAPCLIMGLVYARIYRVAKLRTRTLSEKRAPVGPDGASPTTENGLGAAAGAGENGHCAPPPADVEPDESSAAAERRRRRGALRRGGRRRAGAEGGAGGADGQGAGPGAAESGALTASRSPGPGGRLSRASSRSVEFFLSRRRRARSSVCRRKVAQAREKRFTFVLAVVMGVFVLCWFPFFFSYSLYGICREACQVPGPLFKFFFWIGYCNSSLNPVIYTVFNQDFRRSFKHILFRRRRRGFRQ

[7] = blockers of RIG-like receptor reporter activation – cell-based, Sendai virus stimulus, luciferase, 10K MLSCN set, TLR/RLR signaling modifier project, primary screen (AID 602276;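 active = inhibition at or above 50% at 10 µM; inactive = inhibition below 50%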;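 also: firefly luciferase from ISG56 promoter only with Renilla not read in this screen; 0% = Sendai virus plus DMSO and 100% = medium plus DMSO without virus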); details: HEK293 RL24 IRF3 luciferase reporter, at 10 µM, stronger effect = higher value
[8] = TLR3 IRF3 reporter activation blockers – cell-based, poly I:C stimulus, luciferase, 10K MLSCN set, primary screen (AID 602277;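 active = inhibition of the reporter signal at or above 50%; inactive = inhibition below 50%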); details: HEK293-TLR3 RL24 IRF3 luciferase reporter, at 10 µM, stronger effect = higher value

Compound	cell count [1]	inhibition [1]	inhibition of aggregation [2]	nuclei count [2]	inhibition [3]	nuclei count [3]	fluorescence slope [4]	NADPH fluorescence slope [5]	slope [6]	inhibition [7]	inhibition [8]
CCCC(=O)Nc1nc2ccc(S(N)(=O)=O)cc2s1	718	-1.8% (inactive)	-16.5% (inactive)	102%	-9.7% (inactive)	100%	-0.406 (inactive)	5.8e-05 (inactive)	0.00596 (inactive)	-18.7% (inactive)	-57.7% (inactive)
CN=C(Nc1ccc2c(c1)OCO2)SC1CC(=O)N(c2ccccc2)C1=O (configuration not stated)	699	11% (inactive)	6.4% (inactive)	95.4%	7.9% (inactive)	112%	-0.381 (inactive)	-3.2e-05 (inactive)	0.00557 (inactive)	10% (inactive)	17.2% (inactive)
COc1ccccc1OCCCn1c(=O)oc2ccccc21	219	3.7% (inactive)	3.2% (inactive)	91.4%	-46.5% (inactive)	94.4%	-0.506 (inactive)	-4.3e-05 (inactive)	0.00513 (inactive)	-13.6% (inactive)	-42.9% (inactive)
COc1cccc(-c2nc(CS(=O)(=O)CC(=O)NCc3ccc(Cl)cc3)c(C)o2)c1	840	-2.3% (inactive)	-4.4% (inactive)	122%	-41.4% (inactive)	118%	-0.554 (inactive)	1.6e-06 (inactive)	0.00669 (inactive)	-3.28% (inactive)	18% (inactive)
O=C(CSc1ccc2nnc(-c3ccccc3)n2n1)N1CCN(c2ccccc2)CC1	616	0.3% (inactive)	9.9% (inactive)	110%	-34.8% (inactive)	111%	-0.592 (inactive)	-3.7e-05 (inactive)	0.00674 (inactive)	-9.77% (inactive)	3.8% (inactive)
O=C1c2ccccc2CN1CCNS(=O)(=O)c1ccc(Cl)cc1	414	-1% (inactive)	-2.3% (inactive)	101%	-1.7% (inactive)	97%	-0.389 (inactive)	-7.9e-06 (inactive)	0.00712 (inactive)	14.1% (inactive)	25.9% (inactive)
S=C(c1cccs1)N1CCCC1	708	-25.9% (inactive)	-3.8% (inactive)	105%	22.3% (inactive)	100%	-0.421 (inactive)	-4e-05 (inactive)	0.00656 (inactive)	-7.06% (inactive)	6.9% (inactive)
CC(C)n1c(CN2CCN(C)CC2)nc2c1c(=O)n(C)c(=O)n2C	600	-5.3% (inactive)	0.5% (inactive)	103%	-24.8% (inactive)	118%	-0.488 (inactive)	-4.5e-05 (inactive)	0.00573 (inactive)	22.2% (inactive)	22.9% (inactive)
CN(C)CCCN1C(=O)C(=O)/C(=C(/O)c2ccncc2)C1c1cccc(Br)c1 (configuration not stated)	245	-2.8% (inactive)	-9.4% (inactive)	94.1%	1.2% (inactive)	103%	-0.612 (inactive)	-7.1e-05 (inactive)	0.00373 (inactive)	-6.87% (inactive)	-3.17% (inactive)
Cn1c(=O)[nH]c(=O)c2c1nc(NC1CCCCC1)n2CC(=O)NC1CCCCC1	751	-14.7% (inactive)	12.1% (inactive)	90.9%	10.2% (inactive)	105%	-0.4 (inactive)	8.4e-06 (inactive)	0.00653 (inactive)	18.1% (inactive)	21.1% (inactive)
O=C(Nc1ccc(N2CCCC2)cc1)c1cccc(F)c1	694	1.6% (inactive)	24.1% (inactive)	94.5%	-83.5% (inactive)	148%	-0.436 (inactive)	7e-06 (inactive)	0.0066 (inactive)	11.4% (inactive)	-67.8% (inactive)
O=C(NC1CCCCC1)C1CCCN1C(=O)NCc1ccccc1 (configuration not stated)	317	3.4% (inactive)	7.5% (inactive)	106%	-33.5% (inactive)	120%	-0.43 (inactive)	-5.2e-05 (inactive)	0.00543 (inactive)	5.02% (inactive)	10.2% (inactive)
CC(=O)Nc1ccc(OCC(O)Cn2nc(C)nc2C)cc1 (configuration not stated)	357	1.5% (inactive)	-13.4% (inactive)	95.7%	-160% (inactive)	120%	-0.267 (inactive)	-1.1e-05 (inactive)	0.00761 (inactive)	7.41% (inactive)	23.2% (inactive)
CC1Cc2ccccc2N1S(=O)(=O)c1cccc(C(=O)OCC(=O)NC2CCS(=O)(=O)C2)c1 (configuration not stated)	657	0.7% (inactive)	6.3% (inactive)	103%	-92% (inactive)	112%	-0.625 (inactive)	-4.3e-05 (inactive)	0.00343 (inactive)	20.6% (inactive)	29.8% (inactive)
Cc1cc(NS(=O)(=O)c2ccc(Nc3nc(-c4sc(N)nc4C)cs3)cc2)no1	333	5.5% (inactive)	-10.4% (inactive)	117%	-11.3% (inactive)	103%	-0.412 (inactive)	-7.5e-05 (inactive)	0.00495 (inactive)	6.21% (inactive)	25.1% (inactive)
O=C(CCN1C(=O)C2C3C=CC(C3)C2C1=O)NCCc1ccccc1Cl (configuration not stated)	408	10.7% (inactive)	-1.6% (inactive)	103%	-111% (inactive)	99.4%	-0.498 (inactive)	-2.1e-05 (inactive)	0.00634 (inactive)	-11.5% (inactive)	-13.2% (inactive)
O=C1C(Cl)=C(NCC2CCCO2)C(=O)N1CCc1ccccc1 (configuration not stated)	711	-10% (inactive)	9.2% (inactive)	102%	27.8% (inactive)	107%	-0.448 (inactive)	1.5e-05 (inactive)	0.00576 (inactive)	-53.6% (inactive)	-108% (inactive)
CC1CCCN(C(=O)c2cc3c(-c4ccc(Cl)cc4)nn(C)c3s2)C1 (configuration not stated)	749	-1.7% (inactive)	-30.1% (inactive)	104%	-30.2% (inactive)	111%	-0.607 (inactive)	-5.2e-06 (inactive)	0.00725 (inactive)	7.9% (inactive)	45.2% (inactive)
Cn1c(=O)c(=O)n(C)c2cc(S(=O)(=O)Nc3ccc4c(c3)OCCO4)ccc21	354	-1.2% (inactive)	-18.4% (inactive)	106%	-21.4% (inactive)	108%	-0.421 (inactive)	-5.4e-05 (inactive)	0.00519 (inactive)	45.1% (inactive)	35.8% (inactive)
CCOC(=O)C1CCN(C(=O)COc2ccc(Cl)cc2Cl)CC1	705	-5.1% (inactive)	8% (inactive)	103%	4.3% (inactive)	104%	-0.613 (inactive)	-1.6e-05 (inactive)	0.00593 (inactive)	3.61% (inactive)	14.2% (inactive)
O=C(NCN1CCCCC1)c1cnccn1	604	-9.2% (inactive)	-3.4% (inactive)	102%	-101% (inactive)	115%	-0.425 (inactive)	-8.7e-05 (inactive)	0.00561 (inactive)	13.6% (inactive)	29% (inactive)
Cn1c(=O)c(=O)n(C)c2cc(S(=O)(=O)N3CCCCC3)ccc21	289	0.7% (inactive)	22.5% (inactive)	83.6%	-3.4% (inactive)	87.6%	-0.426 (inactive)	-7.3e-05 (inactive)	0.00642 (inactive)	14.8% (inactive)	14.6% (inactive)
Fc1ccc(NCc2nnc(SCc3nnc(-c4ccccc4)o3)n2CC2CCCO2)cc1 (configuration not stated)	571	-9.7% (inactive)	-6% (inactive)	56.6%	14.2% (inactive)	90.9%	-0.528 (inactive)	3.2e-05 (inactive)	0.00596 (inactive)	-28.3% (inactive)	-12.4% (inactive)
CCn1c(=O)cc(OCC(=O)Nc2nc(C)cs2)c2ccccc21	809	-1.7% (inactive)	-24.7% (inactive)	90.4%	-54.6% (inactive)	125%	-0.525 (inactive)	-3.4e-05 (inactive)	0.00615 (inactive)	7.74% (inactive)	32.8% (inactive)
CN1CCN(C(=O)NC2CCCN2S(=O)(=O)c2ccc(Cl)cc2)CC1 (configuration not stated)	528	-20.6% (inactive)	11.5% (inactive)	106%	31.3% (inactive)	105%	-0.493 (inactive)	-5.8e-05 (inactive)	0.00636 (inactive)	0.971% (inactive)	21.8% (inactive)
CCCNC(=O)c1ccccc1C(=O)NCCC	386	-1.6% (inactive)	23.1% (inactive)	94.4%	-3.9% (inactive)	115%	-0.53 (inactive)	0.000133 (inactive)	0.00613 (inactive)	15.6% (inactive)	18% (inactive)
O=C(NC1CCCC1)C(c1cccs1)N(Cc1ccco1)C(=O)Cn1nnc(-c2cccs2)n1 (configuration not stated)	482	-3.3% (inactive)	-7.1% (inactive)	102%	3.8% (inactive)	101%	-0.487 (inactive)	-3.1e-05 (inactive)	0.00489 (inactive)	20.2% (inactive)	23.1% (inactive)
